TGFb SMAD3 inh: qHTS for Inhibitors of TGF-b. HepG2 CAGA-GFP TGF-b/SMAD3 reporter, GFP fluorescence, 18 h; TGF-beta stimulated, 500 pg/mL final. Potency, µM (top dose mostly 46.1 µM), for the others: at the highest dose activity, negative = inhibition, actives largely listed as inhibitors. hit rate 1.2% among 410,000. AID 588855, 2011; also: potency is read from the fitted curve at half-maximal effect; % is scaled to controls: 0 for no effect and ±100 for the full control effect; nearly all actives have a fitted effect of over 65% in size
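First, reporter cells (HEPG2 CAGA-GFP) rested 2 h at 37 degrees C. Next, compounds were pinned in and TGF-beta added to 500 pg/mL final. After 18 h, GFP was imaged per cell and summed per well.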
HepG2 viability: qHTS for Inhibitors of TGF-b: Cytotox Counterscreen; HepG2 CAGA-GFP viability, ATP luminescence, 18 h; Potency, µM (titrated, usually from 46.1 µM), inactives show at the top dose activity change, negative = cytotoxicity, actives largely listed as cytotoxic; hit rate 0.76% among 410,000; also: potency is read from the fitted curve at half-maximal effect
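CellTiter-Glo luminescence gave cytotoxicity after 18 hours at 37 degrees C. The cells were HepG2 CAGA-GFP in 1% FBS DMEM, stimulated with 500 pg/mL TGF-beta after compound addition. %Activity was normalised to no-cell wells (complete cell-killing) and DMSO (no toxicity), and curves were fitted and classified.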
ATXN2 expr inh: Primary qHTS for Inhibitors of ATXN expression; HEK-293 ATXN2-luciferase reporter, luminescence, 24 h; hit rate 0.72% among 360,000; AID 1745845, 2022; Potency, µM (highest dose often 57 µM), without a hit: top-dose activity change, negative = inhibition, hits mostly inhibitors; also: potency is read from the fitted curve at half-maximal effect; % is scaled to controls: 0 for no effect and ±100 for the full control effect; nearly all actives have a fitted effect of over 55% in size
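ATXN2-luciferase reporter cells (luciferase flanked by upstream and downstream ATXN2 gene portions) were treated 24 h at 37 °C with compounds at up to 57 uM. SteadyGlo luminescence gave expression; GF-AFC fluorescence gave viability.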
CtBP-E1A inh: qHTS Assay for Inhibitors of the CtBP/E1A Interaction; activity change, % (concentration not given with the values); AID 651724, 2012; CtBP / adenovirus E1A interaction (AlphaScreen); hit rate 0.49% among 340,000; AlphaScreen GST-E1A/His-CtBP binding, 1536-well; stronger effect = lower value; in the data active = activity change below about -65%; inconclusive = mostly about -30% to -63%; also: % is scaled to controls: 0 for no effect and ±100 for the full control effect
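AlphaScreen with 125 nM GST-E1A and 125 nM His-CtBP (5X stocks) in Tris pH 8.0, 300 mM NaCl, BSA, Tween 20, TCEP. Compounds preincubated 2 h at 37 deg C, then glutathione donor/nickel acceptor beads added for 1 h at 37 deg C in dark.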
ATXN viability: Viability Counterscreen for Primary qHTS for Inhibitors of ATXN expression. Potency, µM (top dose mostly 56.7 µM), actives largely listed as cytotoxic. hit rate 0.49% among 400,000. S2 cells (HEK-293 line with an ATXN2-luciferase reporter) viability, CellTiter-Fluor protease fluorescence, 24 h; also: potency is read from the fitted curve at half-maximal effect; nearly all actives have a fitted effect of over 40% in size
Six1-Eya2 inh: qHTS Assay for Inhibitors of the Six1/Eya2 Interaction | Homeobox protein SIX1 (Homo sapiens) + Protein phosphatase EYA2 (Homo sapiens), … | AlphaScreen GST-Six1/His-Eya2 binding, biochemical; stronger effect = lower value | activity change, % (test concentration not listed) | hit rate 0.56% among 360,000; in the data active = activity change below about -65%; inconclusive = mostly about -30% to -63%; also: % is scaled to controls: 0 for no effect and ±100 for the full control effect
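AlphaScreen with GST-Six1 and His-Eya2 (5X mix: 250 nM and 500 nM), glutathione donor and nickel acceptor beads; buffer 50 mM Tris pH 8.0, 300 mM NaCl, 1 mM TCEP; 1 h at 37 C in the dark.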
* = called active by the depositor; ! = not confirmed by another sample. A selection: hits, their analogues and other compounds. The true share with any hit is near 2.8%. Unless noted, calls follow the shape of the dose curve; as a rule, active = well fitted curve in the direction sought with a large enough effect; inconclusive = small, poorly fitted or top-dose-only effect, or another doubt; inactive = no such curve, though single readings can be large; an effect the other way counts as inactive or inconclusive.

Results for Cc1cc(Nc2cccc(F)c2)nc(NCc2ccccc2)n1 ?
TGFb SMAD3 inh: inconclusive; HepG2 viability: -79.9%; ATXN2 expr inh: inconclusive; CtBP-E1A inh: -2.7; ATXN viability: inconclusive; Six1-Eya2 inh: 9.4

Results for CCCCCCCN(C(=O)CCl)c1cccc(C)c1 ?
TGFb SMAD3 inh: inconclusive; HepG2 viability: -28.4%; ATXN2 expr inh: 25.1µM*; CtBP-E1A inh: 11.8; Six1-Eya2 inh: 1.2

Results for C=CC1=C(C(=O)O)N2C(=O)[C@@H](NC(=O)C(=NO)c3csc(N)n3)[C@H]2SC1 ?
ATXN2 expr inh: 6.3%

What do the screens show for `CC(C)(C)C(=O)Oc1ccc(S(=O)(=O)Nc2ccccc2C(=O)NCC(=O)O)cc1`?
ATXN2 expr inh: -4.4%; ATXN viability: inactive

Results for CCc1noc(C)c1C(=O)N1CCOc2ccc(CN3CCCC(C(=O)c4cccnc4)C3)cc2C1 (configuration not stated) ?
ATXN viability: inactive

How did CCOC(=O)c1ccc(N2C(=O)c3n[nH]c(-c4ccco4)c3C2c2ccc([N+](=O)[O-])cc2)cc1 (configuration not stated) do in these assays?
TGFb SMAD3 inh: inconclusive; HepG2 viability: -30.2%; ATXN2 expr inh: inconclusive; CtBP-E1A inh: -2.2; ATXN viability: inconclusive; Six1-Eya2 inh: inconclusive

What do the screens show for `Cc1ccc(CNC(=O)c2cccc(Nc3nc4ccccc4n4nnnc34)c2)cc1`?
TGFb SMAD3 inh: 27.6%; HepG2 viability: -48.5%; ATXN2 expr inh: 28.7%; ATXN viability: inactive

Results for CCOC(=O)c1c(NC(=O)c2cc3nc(-c4ccc(OC)cc4)cc(C(F)(F)F)n3n2)sc2c1CCC(C)C2 (configuration not stated) ?
TGFb SMAD3 inh: 45.2%; HepG2 viability: 0.7%

What do the screens show for `O=c1[nH]c2ccc(Cl)cc2c(-c2ccccc2)c1SC(=S)N1CCOCC1`?
TGFb SMAD3 inh: 12.6µM*; HepG2 viability: -65.3%; ATXN2 expr inh: -6.6%; CtBP-E1A inh: -6.7; ATXN viability: inactive; Six1-Eya2 inh: -13.6

What do the screens show for `O=Nc1c(-c2c(O)[nH]c3cc(Br)ccc23)[nH]c2ccccc12`?
TGFb SMAD3 inh: 8.91µM*; HepG2 viability: 7.94µM*; ATXN2 expr inh: inconclusive; CtBP-E1A inh: inconclusive; ATXN viability: 11.2µM*; Six1-Eya2 inh: -71.0*

How did Cc1nc2c(-c3ccccc3)c(C)[nH]n2c(=O)c1Cc1ccc(Br)cc1 do in these assays?
TGFb SMAD3 inh: 2.51µM*; HepG2 viability: -46.4%

What do the screens show for `CN(C)S(=O)(=O)c1ccc(C(=O)Nc2nnc(SCC(=O)N3CCOCC3)s2)cc1`?
TGFb SMAD3 inh: -4.9%; HepG2 viability: -6.0%; CtBP-E1A inh: 4.1; ATXN viability: inactive; Six1-Eya2 inh: 12.1

How did NC(=O)c1c(NC(NC(=O)c2ccco2)C(=O)c2ccc(Cl)cc2)sc2c1CCCC2 (configuration not stated) do in these assays?
TGFb SMAD3 inh: 15.8µM*; HepG2 viability: -40.9%; ATXN2 expr inh: 3.8%; CtBP-E1A inh: 5.2; ATXN viability: inactive; Six1-Eya2 inh: -16.6

Results for Cc1cccc(OCC(=O)NCC(=O)N/N=C/c2ccc(O)cc2O)c1 ?
TGFb SMAD3 inh: inconclusive; HepG2 viability: 21.2%; ATXN viability: inactive; Six1-Eya2 inh: -84.7*

How did Nc1c(Cl)cc(C2=NCCn3c2c2ccc([N+](=O)[O-])cc2[n+]3[O-])cc1Cl do in these assays?
TGFb SMAD3 inh: 11.2µM*; HepG2 viability: -34.5%; ATXN2 expr inh: inconclusive; ATXN viability: inconclusive; Six1-Eya2 inh: -16.2

What do the screens show for `COc1ccc(Cl)cc1NC(=O)C1CCCN(c2ncnc3onc(C)c23)C1` (configuration not stated)?
TGFb SMAD3 inh: inconclusive; HepG2 viability: -22.5%; ATXN2 expr inh: inconclusive; ATXN viability: inactive

How did C[C@@H]1CN([C@H](C)CO)C(=O)c2cccc(NC(=O)NC3CCCCC3)c2O[C@@H]1CN(C)C(=O)Nc1ccc(C(F)(F)F)cc1 do in these assays?
TGFb SMAD3 inh: inconclusive; HepG2 viability: 17.8µM*; ATXN2 expr inh: inconclusive; CtBP-E1A inh: -1.1; ATXN viability: 22.4µM*; Six1-Eya2 inh: 0.7

What do the screens show for `Oc1ccccc1C1C=C(c2ccc3c(c2)OCO3)NC(c2ccc(F)c(Br)c2)N1` (configuration not stated)?
TGFb SMAD3 inh: inconclusive; HepG2 viability: -59.2%

What do the screens show for `COc1ccc2nc(NC(=O)CN3C(=O)NC4(CCCCC4)C3=O)sc2c1`?
TGFb SMAD3 inh: 0.7%; HepG2 viability: 4.47µM*; ATXN2 expr inh: 6.2%; CtBP-E1A inh: -4.5; ATXN viability: inconclusive; Six1-Eya2 inh: 11.4

What do the screens show for `COC(=O)[C@@H]1CCCN1Cc1ccc2c(c1)CN(Cc1cccn1-c1ccccn1)CCO2`?
ATXN viability: inactive

How did O=c1ccc2nc3ccccc3sc-2c1 do in these assays?
TGFb SMAD3 inh: 20µM*; HepG2 viability: 25.1µM*; ATXN2 expr inh: inconclusive; CtBP-E1A inh: -15.1; ATXN viability: 25.1µM*; Six1-Eya2 inh: inconclusive

Results for Cc1cc(C)cc(NC(=O)c2cc(CN3CCCC3)on2)c1 ?
TGFb SMAD3 inh: -8.0%; HepG2 viability: -7.2%; ATXN2 expr inh: 24.8%; ATXN viability: inactive

How did COc1ccccc1-c1c(C)[nH]n2c(=O)c(Cc3ccccc3)c(C)nc12 do in these assays?
TGFb SMAD3 inh: -15.7%; HepG2 viability: 3.6%; ATXN2 expr inh: -28.2%; CtBP-E1A inh: -3.8; ATXN viability: inactive; Six1-Eya2 inh: -15.9

How did CN(C)c1ccc2cc(S(=O)(=O)O)cc(O)c2c1 do in these assays?
TGFb SMAD3 inh: -4.3%; HepG2 viability: -1.2%; ATXN2 expr inh: -0.3%; CtBP-E1A inh: inconclusive; ATXN viability: inactive; Six1-Eya2 inh: -72.9*

How did CCCCCc1c2c(cc(O)c1C(=O)O)OC(=O)c1c(cc(OC)cc1C(=O)CCCC)O2 do in these assays?
TGFb SMAD3 inh: 20µM*; HepG2 viability: -68.7%; ATXN2 expr inh: inconclusive; CtBP-E1A inh: 3.7; Six1-Eya2 inh: -6.9
